Screens deposited in PubChem by Sanford-Burnham Center for Chemical Genomics.
A selection: hits, their analogues and other compounds. The true share with any hit is near 3%.
SENP8 block-1 – human SENP8 protease inhibitors, primary screen, biochemical, fluorescence, Nedd8 protein substrate, uHTS; recombinant SENP8; inhibition, % at 20 µM; Sentrin-specific protease 8 (Homo sapiens), Q96LD8; 0.64% of 360,000 active; in the data active means inhibition mostly above about 40%, no sharp cut-off; inactive means mostly below about 27%
Target sequence (Q96LD8 whole entry, looked up): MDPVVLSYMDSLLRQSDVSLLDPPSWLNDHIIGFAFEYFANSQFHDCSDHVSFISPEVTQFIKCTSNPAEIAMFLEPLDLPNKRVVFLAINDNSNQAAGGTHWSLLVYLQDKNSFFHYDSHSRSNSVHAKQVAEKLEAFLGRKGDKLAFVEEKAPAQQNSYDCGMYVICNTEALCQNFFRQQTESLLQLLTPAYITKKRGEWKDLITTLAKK
SENP6 inh – SENP6 protease inhibitors, primary screen, biochemical, luminescence, uHTS; inhibition, % at 10 µM; 1.8% of 330,000 active; Recombinant SENP6 catalytic domain, aminoluciferin luminescence; Sentrin-specific protease 6 (Homo sapiens), Q9GZR1;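 active means inhibition above about 50% at the single tested dose, limit read from the data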;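 further: plate controls were DMSO wells with enzyme for no effect and DMSO wells lacking enzyme for full effect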
PPC-1+TRAIL kill – compounds killing PPC-1 cancer cells with TRAIL present, primary screen, TRAIL potentiator project, ATPLite luminescence, uHTS | PPC-1 cells + TRAIL, ATPLite viability luminescence | cell killing (% activity), % at 4 µM or 5 µM | 0.41% of 220,000 active | AID 1443, 2008;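 active means cell killing above 50% in the first pass at 4 µM, then a duplicate retest at 5 µM averaging 50% or more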;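 further: plate controls were cells with TRAIL plus DMSO for no effect and medium-only wells lacking cells for full effect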
SENP8 block-2 – SENP8 protease inhibitors, primary screen, biochemical, luminescence | 1.2% of 330,000 active | AID 2540, 2010 | Sentrin-specific protease 8 (Homo sapiens), Q96LD8 | inhibition, % at 10 µM | purified SENP8, Z-RLRGG-aminoluciferin cleavage; in the data active means inhibition above about 50%
SENP7 inh – SENP7 protease inhibitors, primary screen, biochemical, luminescence, uHTS | 1.5% of 330,000 active | recombinant SENP7, Z-RLRGG-aminoluciferin luminescence, 40 min | inhibition, % at 5 µM | Sentrin-specific protease 7 (Homo sapiens), Q9BQF6;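 active means inhibition above about 50% at the single test dose, limit read from the data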;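 further: plate controls were DMSO with enzyme for no effect and no enzyme buffer wells for full effect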
Target sequence (Q9BQF6 706-1050 limits assumed): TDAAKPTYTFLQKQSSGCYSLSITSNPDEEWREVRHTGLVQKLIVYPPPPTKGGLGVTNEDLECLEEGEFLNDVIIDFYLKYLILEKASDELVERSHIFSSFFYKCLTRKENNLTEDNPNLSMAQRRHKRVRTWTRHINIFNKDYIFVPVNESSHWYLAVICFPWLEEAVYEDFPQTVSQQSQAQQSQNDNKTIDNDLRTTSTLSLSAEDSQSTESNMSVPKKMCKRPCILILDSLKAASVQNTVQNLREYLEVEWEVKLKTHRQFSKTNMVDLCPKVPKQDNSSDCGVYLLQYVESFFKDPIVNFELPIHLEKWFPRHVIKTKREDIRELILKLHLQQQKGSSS
C8 TRAIL sens – viability loss with TRAIL in NB7+C8 cells, primary screen, TRAIL sensitizer project, cell-based, ATPlite luminescence; inhibition (viability loss, TRAIL sensitization), % at 10 µM; 1% of 360,000 active; AID 624354, 2012;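 active means compounds causing at least 50% loss of cell viability in the single-dose screen, relative to plate controls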
* marks the source's active call; other numbers are inactive results; i = inactive; nt = no result shown.

SMILES	SENP8 block-1	SENP6 inh	PPC-1+TRAIL kill	SENP8 block-2	SENP7 inh	C8 TRAIL sens
Cc1cc(NC(=O)c2ccc(F)cc2)no1	6.8	-12.9	nt	-1.9	3.9	11.8
O=C(/C=C/c1cccs1)Nc1nncs1	0.9	24.3	13.8	1.5	19.6	37.7
CC1=NNC(=O)/C1=C\c1cn(-c2ccccc2)nc1-c1ccc(Cl)cc1	7.5	-15.7	1.7	-7.0	-0.8	87.1*
C=CCC[C@H](CCCCC)OC(=O)/C=C/[C@@H](O)[C@H](O)C[C@@H](O)CC=C	15.1	nt	nt	nt	nt	-12.1
O=C(Nc1cccc(C(=O)O)c1)Nc1cccc2ccccc12	-52.8	26.8	nt	9.4	2.8	12.4
COc1ccc(NS(=O)(=O)c2ccc(NC(=S)NC(=O)c3cccc(F)c3)cc2)nn1	16.7	92.0*	2.2	84.5*	80.4*	0.6
CC(C)N(CC(=O)Nc1ccc(Cl)cc1C(F)(F)F)C(=O)CCl	18.2	4.1	23.6	3.4	-0.3	95.3*
Cc1ccccc1NC(=O)NC1(C(=O)N2CCC(C(N)=O)CC2)CCCCC1	-3.8	8.9	nt	-3.0	-3.1	0.7
CC(=O)Nc1ccc(S(=O)(=O)Nc2nc3ccccc3nc2Nc2ccc(O)cc2)cc1	-99.4	-6.9	-2.7	3.0	-2.3	-17.7
Clc1ccc(OCc2nn3c(C4CCCCC4)nnc3s2)cc1	26.3	-9.1	6.8	-4.3	-0.3	57.3*
CC1(C)Cc2ccccc2C2CC(O)C(=O)N21 (configuration not stated)	40.5*	-1.7	2.0	3.9	4.1	10.3
COc1cccc(CCNS(=O)(=O)CCNC(=O)c2cccc(OC)c2)c1	-5.2	1.1	nt	8.8	2.1	-5.1
CN(C)c1ccc(-c2csc(C(C)(O)c3ccccc3)n2)cc1 (configuration not stated)	-7.7	nt	nt	nt	nt	7.3
NC(=O)Nc1ccc(C(=O)OCC(=O)Nc2sccc2C(N)=O)cc1	-4.7	3.5	nt	-2.6	-1.9	19.0
Cc1c(C(=O)OCc2ccc(F)cc2)sc2nc3n(c(=O)c12)CCC3	-81.8	-2.5	nt	7.3	0.6	-5.0
Cc1cnc(NC(=O)c2nn(C)cc2[N+](=O)[O-])s1	12.6	3.8	32.6	4.0	7.4	2.1
COc1cccc(C(=O)Nc2cccc(-c3ccc(N4CCOCC4)nn3)c2)c1OC	-37.4	-17.6	nt	-6.8	-24.9	67.0*
COCCn1c(=O)c2c(nc3n2CC(C)CN3Cc2ccccc2)n(C)c1=O (configuration not stated)	17.8	-8.3	nt	3.7	3.1	-2.3
O=C(Cc1cccc(F)c1)Nc1ccc2c(c1)CCC2	10.4	-17.7	nt	-11.5	-11.5	-5.2
O=C(COc1ccc(CO)cc1)Nc1ccc(F)cc1	11.1	-10.8	25.3	-1.2	-2.1	-3.8
Nc1c(C(=O)N/N=C/c2ccccc2)cnn1-c1ccccc1	0.5	66.5*	25.9	49.3	51.0*	10.7
Cc1cc(C)c(Nc2cc(S(=O)(=O)O)c(N)c3c2C(=O)c2ccccc2C3=O)c(C)c1	48.4*	nt	17.1	nt	nt	15.3
O=C(Nc1cccc(/C=C/c2nc3ccccc3c(=O)[nH]2)c1)c1ccccc1Cl	-104.7	1.4	17.1	-7.9	37.3	23.9
COc1ccc(NC(=O)/C(C#N)=C/c2ccc(-c3ccccc3C(=O)O)o2)cc1	15.7	8.1	nt	1.9	1.0	28.0
COc1cc(CNCc2ccncc2)cc(Br)c1OCc1ccccc1F	3.9	-7.1	-8.1	2.8	8.9	34.4
SMILES	SENP8 block-1	SENP6 inh	PPC-1+TRAIL kill	SENP8 block-2	SENP7 inh	C8 TRAIL sens
CCC(=O)N(CC)C1=C(O)c2ccccc2C(=O)C1=O	36.8	21.8	14.7	8.7	31.0	-13.1
CC[C@H](C)[C@H]1O[C@]2(CC[C@@H]1C)C[C@@H]1C[C@@H](CC=C(C)[C@@H](O[C@H]3C[C@H](OC)[C@@H](O[C@H]4C[C@H](OC)[C@@H](O)[C@H](C)O4)[C@H](C)O3)[C@@H](C)C=CC=C3CO[C@@H]4[C@H](O)C(C)=C[C@@H](C(=O)O1)[C@]34O)O2	-125.8	-12.0	nt	-7.1	-5.2	71.0*
COc1cccc(CNC(=O)[C@@H]2CCCN2C(=O)[C@H]2CCCCN2C(=O)c2cccc(Cl)c2)c1	10.3	nt	nt	nt	nt	-5.5
COc1ccc(NC(=O)c2ccc3c(c2)OCCO3)cc1OC	10.9	32.5	nt	8.1	18.6	52.2*
CC(=O)N1CCN(c2ccc([N+](=O)[O-])c(NCc3cccnc3)c2)CC1	19.3	-7.8	-6.4	-3.2	-12.2	-8.8
COc1ccc(-c2cc(C(=O)N3CCN(c4ncccn4)CC3)c3ccccc3n2)cc1	i	-11.0	nt	-1.5	9.8	63.6*
CC(=O)Nc1ccc2nc(-c3ccccc3)cn2c1	-386.0	1.0	46.8	9.6	1.2	54.3*
Oc1ccc(C=NNc2nc3ccccc3s2)c(O)c1	-195.7	nt	nt	nt	nt	25.2
COc1ccc(NC(=O)CSc2nc3ccsc3c(=O)n2CCCCCC(=O)O)cc1	-1.0	-14.6	16.3	-11.4	-3.7	2.8
Nc1nc2sc3c(c2cc1C(=O)NCC(=O)O)CCCC3	-157.7	8.3	nt	0.0	1.8	51.6*
CC(C)(C)C(=O)[C@@H]1[C@@H]2C(=O)N(c3ccc4c(c3)OCCO4)C(=O)[C@@H]2C2c3ccccc3C=CN21 (some centres not stated)	60.1*	23.5	-6.9	13.8	9.6	-18.8
Cc1cc(C(=O)N/N=C/c2cc(N=Nc3ccccc3)ccc2O)n[nH]1	40.8*	nt	30.0	nt	nt	44.7
CCCCNC(=O)c1ccc(Cn2c(=S)[nH]c3c([nH]c4ccc(OC)cc43)c2=O)cc1	-212.0	8.1	17.2	-9.5	-6.9	70.4*
CN(C(=O)c1ccccc1C(=O)OCC(=O)Nc1ccccc1)c1ccccc1	5.5	-8.9	nt	-13.3	-2.4	-10.4
Cc1ccc(-c2cc(-c3ccccc3)no2)c(O)c1	-60.8	nt	50.0	nt	nt	78.3*
CC(C)C(=O)Nc1cccc(S(=O)(=O)NC2=NCCC2)c1	14.8	nt	nt	nt	nt	-3.4
COc1ccc(OCc2cc(C(=O)O)c(C)o2)cc1	nt	91.5*	2.0	89.2*	92.1*	nt
CCc1cc(C(=O)OCC(=O)NCCc2ccccc2)sc1C	9.0	nt	nt	nt	nt	2.2
COc1ccc(C2c3ccc4ccccc4c3Oc3ncn(CCCN(C)C)c(=N)c32)cc1 (configuration not stated)	13.2	-14.3	nt	-8.3	-4.4	58.0*
O=C1Nc2ccccc2N(C(=O)c2ccc(-c3ccccc3)cc2)C1c1nc2ccccc2[nH]1 (configuration not stated)	-364.9	nt	nt	nt	nt	73.6*
Cc1ccc2nc3c(cc2c1)c(NC(=O)C(C)(C)C)nn3CC(C)C	-292.1	-10.5	nt	-5.1	-1.9	-9.9
Cc1cc(N=Nc2ccc(Cl)cc2)cc(CN2CCCC2)c1O	42.8*	-5.5	11.7	-7.3	-11.3	12.2
CCC(=O)N(CCc1ccc(S(N)(=O)=O)cc1)C1CC(=O)N(c2ccc(OC)cc2)C1=O (configuration not stated)	18.8	-2.5	-4.6	1.2	12.7	-1.2
O=[N+]([O-])c1ccc(N=Nc2ccc(O)c3ccccc23)cc1	44.9*	nt	nt	nt	nt	62.6*
